AMA1-RON2 inh: qHTS for Inhibitors of AMA1-RON; Towards Development of Antimalarial Drug Lead: Primary Screen | Plasmodium falciparum AMA1 (3D7) - RON2 peptide interaction | AlphaScreen AMA1-biotinylated RON2 peptide binding | Potency, µM (top dose mostly 58.2 µM), actives largely listed as inhibitors | 360,000 tested, 0.2% active | AID 720542, 2013; further: nearly all actives have a fitted effect of over 45% in size
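AMA1 (3D7) with his tag at 25 nM final met compounds first, then biotinylated RON2 peptide at 25 nM; detection used donor plus acceptor beads, 10 µg/mL apiece, read by AlphaScreen after 30 min at room temperature.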
Pf growth 96h: Primary qHTS for delayed death inhibitors of the malarial parasite plastid, 96 hour incubation. P. falciparum luciferase reporter growth, 96 h. Potency, µM (highest dose often 28.7 µM), usual class: inhibitors. 320,000 tested, 6.9% active. AID 504834, 2011
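Compounds incubated with erythrocytes infected by luciferase-expressing P. falciparum (2% hematocrit, 0.05% parasitemia final) for 96 hours, 37 C in 5% CO2. Growth inhibition scored as decreased luciferase luminescence.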
SARS PLpro yeast: qHTS of Yeast-based Assay for SARS-CoV PLP; S. cerevisiae expressing SARS-CoV PLpro, growth rescue; Potency, µM (series often up to 32.9 µM), most hits filed as activators; 330,000 tested, 0.19% active; AID 485353, 2010; calls by dose curve; further: nearly all actives have a fitted effect of over 55% in size
Pf growth 48h: Primary qHTS for delayed death inhibitors of the malarial parasite plastid, 48 hour incubation. P. falciparum luciferase growth in erythrocytes, 48 h. Potency, µM (series often up to 28.7 µM), usual class: inhibitors. 310,000 tested, 5.9% active. AID 504832, 2011
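A one-generation exposure of luciferase-tagged malaria parasites in RPMI 1640/Albumax erythrocyte culture, 37 C and 5% CO2. Inhibition is inferred from decreased luminescence after adding detection reagent.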
A number is an active result; n = inactive; u = inconclusive; x = no result given; [ ] = another dose, or the depositor's remark. Only some compounds are listed: those with a hit (about 9.4% of all), similar ones and a draw of the others. Unless noted, the call rests on the fitted dose curve; in most records, active means well fitted curve in the direction sought with a large enough effect; inconclusive means small, poorly fitted or top-dose-only effect, or another doubt; inactive means no such curve, though single readings can be large; an effect the other way counts as inactive or inconclusive.

SMILES	AMA1-RON2 inh	Pf growth 96h	SARS PLpro yeast	Pf growth 48h
CCc1ccc(-c2nc(SCC(=O)c3c(N)n(C4CC4)c(=O)[nH]c3=O)n[nH]2)cc1	n	n	n	n
Cc1onc(-c2c(F)cccc2Cl)c1C(=O)N[C@@H]1C(=O)N2[C@H]1SC(C)(C)[C@H]2C(=O)O	x	n	x	n
O=C(Nc1ncccn1)c1cc(-c2cccc(Br)c2)nc2ccccc12	n[11.6 µM]	1.65µM	n	u
O=C1c2ccccc2NC(c2ccc(Cl)cc2Cl)N1O (configuration not stated)	n	n	14µM	u
Cc1cc(C)n(-c2nnc(NCc3ccc(Cl)cc3)nn2)n1	n	2.1µM	n	u
Cc1c(C(=O)N2CCN(c3ccccn3)CC2)oc2c(F)cccc12	n	2.3µM	x	10µM
O=C(/C=C/c1cc([N+](=O)[O-])ccc1OC(F)F)Nc1cccc(OC(F)F)c1	n	8.3µM	n	u
O=C(NC1CCCC1)C(NS(=O)(=O)c1cccc2nsnc12)c1ccccc1 (configuration not stated)	n	u	n	n
OCCN(CC#CCn1c2ccccc2c2ccccc21)CCO	n	n	n	n
COc1ccc(C(=O)Nc2ccccc2N2CCN(C(=O)c3ccccc3)CC2)cc1Br	n	u	n	2.1µM
CC1=CC(=O)C(C(C)C)=C/C1=N\OC(=O)c1cccc2nc(C)oc12	n	u	n	n
CN(C)S(=O)(=O)c1ccc(N2CCCC2)c(C(=O)NC2CCCCC2)c1	n	u	n	u
C=CCN(CC=C)C(=O)C1c2ccccc2Oc2ccccc21	n	x	x	x
CCn1ncc(Br)c1C(=O)Nc1ccc(-c2ccno2)cc1	n	u	n	n
Fc1ccccc1NC(=S)N1CCN(C/C=C/c2ccccc2)CC1	n	0.59µM	n	n
Cc1cccc(N(CC(=O)NC2CCCC2)C(=O)c2cc3cc4cccc(C)c4nc3s2)c1C	n	u	n	u
COCCNC(=O)/C(C#N)=C/c1c(N2CCN(C)CC2)nc2c(C)cccn2c1=O	n	n	n	n
COc1ccc(OCc2n(CC(=O)OC3CC(C)CCC3C(C)C)c3ccccc3[n+]2C)cc1 (configuration not stated)	n	u	n	1µM
COCCNC(=O)C(NC(=O)C1CCCCC1)C12CC3CC(CC(C3)C1)C2 (configuration not stated)	n	1.5µM	n	u
O=C(COC(=O)Cn1cnc2ccccc2c1=O)NCc1ccccc1	n	n	n	n
CN(C)S(=O)(=O)c1cccc(NC(=S)N/N=C/c2cc(Br)ccc2O)c1	n	u	n	2.1µM
COc1cc2c(-c3ccc4cc[nH]c4c3)c(-c3ccsc3)oc(=O)c2cc1OC	n	2.3µM	n	u
COc1cc(OC)c2ccc(=O)oc2c1C(CC(=O)N1CCCC1)c1ccc(N(C)C)cc1 (configuration not stated)	n	u	n	u
O=C(NCCO)c1c(-c2ccc3c(c2)OCO3)noc1-c1ccsc1	n	x	x	x
C[C@@H]1C[C@H]2[C@@H]3C[C@H](F)C4=CC(=O)C=C[C@]4(C)[C@@]3(F)[C@@H](O)C[C@]2(C)[C@@]1(O)C(=O)COC(=O)C(C)(C)C	n	n	n	u
SMILES	AMA1-RON2 inh	Pf growth 96h	SARS PLpro yeast	Pf growth 48h
CCO[C@H]1OC(C(=O)Nc2ccccc2)=C[C@@H](c2cn(C(C)=O)c3ccccc23)[C@@H]1CCCO	n	u	n	u
O=c1c2ccccc2cnn1CCOc1cccc(Br)c1	n	9.3µM	n	u
CCCCCCCCOc1ccccc1C(=O)Nc1ccc(C(=O)OCC[N+](C)(CC)CC)cc1	x	1.35µM	x	15.1µM
O=C(Nc1ccccc1N1CCOCC1)c1ccc([N+](=O)[O-])o1	n	n	n	n
O=C1c2ccccc2NC(c2ccc(Cl)cc2Cl)N1Cc1ccccc1 (configuration not stated)	n	u	n	x
CCOC(=O)C1=C(c2ccccc2)Nc2ncnn2C1c1cccc(OC)c1OC (configuration not stated)	n	1.9µM	n	u
COc1ccc(OC)c(C(=O)CSc2nccc(-c3ccc(Br)cc3)n2)c1	n	u	n	12µM
Cc1c(C#N)c(NC(=O)c2cccc(Cl)c2)n(Cc2ccccc2)c1C	n	13µM	u	12µM
CCOc1ccc(C(=O)NC(=S)N(Cc2ccccc2)Cc2ccccc2)cc1	n	2.6µM	n	u
COc1ccc(NS(=O)(=O)c2cccc(C(=O)N3CCN(Cc4ccc5c(c4)OCO5)CC3)c2)cc1	n	u	n	u
N=c1c2c(-c3ccccc3)c(-c3ccccc3)n(Cc3ccco3)c2ncn1CCCN1CCOCC1	n	n	n	u
CS(=O)(=O)Cc1ccc(C(=O)Nc2cccc(-c3nc4ccccc4[nH]3)c2)cc1	n	8.3µM	n	n
Cc1ccc(C)c(NC(=O)CCN2CCc3ccccc3C2)c1	n	n	n	13µM
c1ccc2c(c1)[nH]c1ccccc12	n	x	x	x
Cc1cc(NCCCN2CCOCC2)n2nc(C)c(-c3ccc(F)cc3)c2n1	u	n	n	7.4µM
CCOc1ccc(N(C(=O)Nc2ccccc2)C2=NCCC2)cc1	n	n	n	x
CCCCCc1ccc(OCCC[n+]2ccccc2)c(CCCCC)c1	n	u	n	1.9µM
COc1cc(/C=N/Nc2nc(Nc3ccccc3)nc(N3CCCCC3)n2)ccc1OCC(=O)O	n	u	n	n
CN(C)Cc1c(O)c(Cl)cc2c3c(c(=O)oc12)CCCC3	u	n	n	x
CC(C)N(Cc1nc(-c2ccccc2)no1)C(=O)C(Cl)(Cl)Cl	n	n[1.15 µM]	n	1.9µM
CCOC(=O)CSc1nc2cc3c(cc2cc1CC)OCCO3	n	12µM	n	u
c1ccc(Nc2nc(Nc3ccccc3)nc(N3CCNCC3)n2)cc1	n	9.3µM	n	u
CCOc1ncccc1C(=O)Nc1cc(C(F)(F)F)ccc1N1CCOCC1	n	n	n	n
CC1(CCBr)C(=O)N(c2ccccc2)c2ccccc21 (configuration not stated)	n	13µM	n	n

From PubChem BioAssay
